Holding throughout (assay): DAPPL (digital affinity profiling via proximity ligation, sequencing); 10 mM Tris-HCl pH 7.5, 50 mM NaCl, 1 mM DTT, 4% glycerol, room temperature, 30 min; GST-TFs on glutathione beads, 16-mer random dsDNA library, 0.1% formaldehyde crosslink after washing; high values mean tight binding
The target of one assay is T1, FEV (Homo sapiens, UniProt Q99581 1-238).
T1 sequence: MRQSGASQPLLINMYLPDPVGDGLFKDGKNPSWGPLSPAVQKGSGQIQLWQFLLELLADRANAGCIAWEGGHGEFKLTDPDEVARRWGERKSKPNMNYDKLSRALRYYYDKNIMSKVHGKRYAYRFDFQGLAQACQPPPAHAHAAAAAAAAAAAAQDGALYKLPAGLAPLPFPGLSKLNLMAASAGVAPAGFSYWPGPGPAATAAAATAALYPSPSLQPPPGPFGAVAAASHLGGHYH
The following applies: protein: recombinant; tags: N-terminal GST; dsDNA, one strand shown. The method, boiled down: (§1)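 Beads coated with glutathione captured GST-fused human transcription factors that had been expressed in yeast, and the factors were then given DNA barcodes and pooled with a tag-only sample. The pools were incubated with 200 nmole of a random double-stranded 16-mer DNA library in Tris/NaCl/DTT/glycerol buffer for 30 min at room temperature, washed, crosslinked with 0.1% formaldehyde and proximity-ligated with BsaI/T4 ligase at 37 °C for 1 h. PCR amplification and Illumina NextSeq500 sequencing came last. Binding signal is each hexamer's read frequency for a factor divided by its frequency for the tag-only sample.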

In the next assay the target is ETV5 (Homo sapiens, UniProt P41161 1-510). The following applies: protein: recombinant; tags: N-terminal GST; dsDNA, one strand shown. The essentials: as §1
Chain of ETV5 (P41161 whole entry): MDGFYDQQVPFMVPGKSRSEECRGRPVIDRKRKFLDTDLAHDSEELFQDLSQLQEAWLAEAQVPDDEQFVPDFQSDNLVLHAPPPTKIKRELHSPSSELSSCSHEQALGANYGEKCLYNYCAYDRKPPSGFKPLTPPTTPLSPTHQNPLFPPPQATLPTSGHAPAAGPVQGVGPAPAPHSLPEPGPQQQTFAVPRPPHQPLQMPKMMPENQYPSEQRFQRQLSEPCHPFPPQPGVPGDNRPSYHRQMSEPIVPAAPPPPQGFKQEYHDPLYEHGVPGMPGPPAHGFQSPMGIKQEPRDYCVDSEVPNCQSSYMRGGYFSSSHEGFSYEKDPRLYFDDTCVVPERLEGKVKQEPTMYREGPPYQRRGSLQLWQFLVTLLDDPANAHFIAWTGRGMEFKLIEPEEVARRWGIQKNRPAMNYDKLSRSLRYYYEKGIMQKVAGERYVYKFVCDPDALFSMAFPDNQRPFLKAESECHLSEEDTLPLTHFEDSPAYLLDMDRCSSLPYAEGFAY
In a further assay the target is HSF1 (Homo sapiens, UniProt Q00613 1-529). The following applies: protein: recombinant; tags: N-terminal GST; chain copies: 3; dsDNA, one strand shown. The method, boiled down: as §1
Chain of HSF1 (Q00613 whole entry): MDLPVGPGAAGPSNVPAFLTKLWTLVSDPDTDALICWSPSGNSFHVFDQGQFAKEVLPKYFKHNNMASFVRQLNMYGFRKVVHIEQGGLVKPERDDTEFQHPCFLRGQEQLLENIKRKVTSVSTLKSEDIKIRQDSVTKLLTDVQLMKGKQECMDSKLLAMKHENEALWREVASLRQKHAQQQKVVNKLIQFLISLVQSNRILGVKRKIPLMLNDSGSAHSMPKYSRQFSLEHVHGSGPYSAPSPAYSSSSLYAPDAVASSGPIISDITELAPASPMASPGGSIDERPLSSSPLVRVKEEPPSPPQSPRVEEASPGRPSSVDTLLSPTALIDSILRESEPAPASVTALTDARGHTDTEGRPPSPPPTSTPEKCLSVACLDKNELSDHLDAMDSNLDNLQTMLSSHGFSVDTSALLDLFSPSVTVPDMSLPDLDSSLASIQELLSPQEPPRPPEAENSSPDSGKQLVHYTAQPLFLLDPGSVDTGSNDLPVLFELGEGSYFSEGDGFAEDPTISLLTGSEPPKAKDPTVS
For a further assay, the target named is T2, SPIC (Homo sapiens, UniProt Q8N5J4 1-248).
T2 sequence: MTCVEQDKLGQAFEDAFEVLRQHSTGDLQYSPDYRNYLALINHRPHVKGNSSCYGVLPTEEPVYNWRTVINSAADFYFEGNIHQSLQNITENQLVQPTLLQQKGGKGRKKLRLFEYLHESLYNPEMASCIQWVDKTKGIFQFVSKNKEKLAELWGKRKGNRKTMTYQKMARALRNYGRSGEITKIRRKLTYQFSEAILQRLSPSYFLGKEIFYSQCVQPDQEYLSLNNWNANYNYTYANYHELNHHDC
To be noted: protein: recombinant; tags: N-terminal GST; dsDNA, one strand shown. The essentials:
as §1

For the next assay, the target named is ELF4 (Homo sapiens, UniProt Q99607 1-663). To be noted: protein: recombinant; tags: N-terminal GST; dsDNA, one strand shown. The method, boiled down:
as §1

The target of a further assay is T3, ELK4 (Homo sapiens, UniProt P28324-2 1-405).
T3 sequence: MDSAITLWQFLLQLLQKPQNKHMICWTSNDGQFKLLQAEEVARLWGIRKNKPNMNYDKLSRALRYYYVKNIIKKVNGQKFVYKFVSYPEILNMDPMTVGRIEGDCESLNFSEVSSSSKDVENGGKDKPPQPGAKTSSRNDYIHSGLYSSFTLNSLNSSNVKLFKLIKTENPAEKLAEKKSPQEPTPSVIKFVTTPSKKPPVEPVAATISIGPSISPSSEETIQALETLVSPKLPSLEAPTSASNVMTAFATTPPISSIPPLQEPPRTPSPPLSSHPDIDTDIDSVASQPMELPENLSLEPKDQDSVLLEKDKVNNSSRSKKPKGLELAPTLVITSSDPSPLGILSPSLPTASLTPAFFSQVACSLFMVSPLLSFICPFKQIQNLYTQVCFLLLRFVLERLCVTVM
To be noted: protein: recombinant; tags: N-terminal GST; dsDNA, one strand shown. The method, boiled down: as §1

Another assay addresses T4, ETV2 (Homo sapiens, UniProt O00321 1-342).
T4 sequence: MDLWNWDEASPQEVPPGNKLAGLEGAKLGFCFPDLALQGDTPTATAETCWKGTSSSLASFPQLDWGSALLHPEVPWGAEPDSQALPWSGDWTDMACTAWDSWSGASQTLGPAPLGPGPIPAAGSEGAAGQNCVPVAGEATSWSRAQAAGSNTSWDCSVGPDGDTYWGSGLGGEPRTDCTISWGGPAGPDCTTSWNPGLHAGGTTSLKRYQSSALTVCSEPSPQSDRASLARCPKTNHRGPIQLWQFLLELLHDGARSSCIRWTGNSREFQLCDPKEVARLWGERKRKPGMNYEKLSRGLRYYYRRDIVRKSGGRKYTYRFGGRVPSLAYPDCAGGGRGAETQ
To be noted: protein: recombinant; tags: N-terminal GST; dsDNA, one strand shown. The essentials: as §1

The target in another assay is T5, ELF3 (Homo sapiens, UniProt P78545 1-371).
T5 sequence: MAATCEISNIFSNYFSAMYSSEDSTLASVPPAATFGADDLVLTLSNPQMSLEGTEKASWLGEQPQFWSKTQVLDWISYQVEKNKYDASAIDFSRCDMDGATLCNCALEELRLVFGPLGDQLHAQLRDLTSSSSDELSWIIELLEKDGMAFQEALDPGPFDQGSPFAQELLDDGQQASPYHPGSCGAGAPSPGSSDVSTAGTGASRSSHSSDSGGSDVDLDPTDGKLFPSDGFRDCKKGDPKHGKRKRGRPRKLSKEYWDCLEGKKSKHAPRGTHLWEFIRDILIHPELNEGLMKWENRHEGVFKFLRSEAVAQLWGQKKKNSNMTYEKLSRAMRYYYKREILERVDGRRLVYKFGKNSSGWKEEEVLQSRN
The following applies: protein: recombinant; tags: N-terminal GST; dsDNA, one strand shown. The essentials: as §1

Another assay has as its target CRX (Homo sapiens, UniProt O43186 1-299). To be noted: protein: recombinant; tags: N-terminal GST; dsDNA, one strand shown. The method, boiled down:
as §1

The target in a further assay is ETV1 (Homo sapiens, UniProt P50549 1-477). To be noted: protein: recombinant; tags: N-terminal GST; dsDNA, one strand shown. The essentials: as §1
Chain of ETV1 (P50549 whole entry): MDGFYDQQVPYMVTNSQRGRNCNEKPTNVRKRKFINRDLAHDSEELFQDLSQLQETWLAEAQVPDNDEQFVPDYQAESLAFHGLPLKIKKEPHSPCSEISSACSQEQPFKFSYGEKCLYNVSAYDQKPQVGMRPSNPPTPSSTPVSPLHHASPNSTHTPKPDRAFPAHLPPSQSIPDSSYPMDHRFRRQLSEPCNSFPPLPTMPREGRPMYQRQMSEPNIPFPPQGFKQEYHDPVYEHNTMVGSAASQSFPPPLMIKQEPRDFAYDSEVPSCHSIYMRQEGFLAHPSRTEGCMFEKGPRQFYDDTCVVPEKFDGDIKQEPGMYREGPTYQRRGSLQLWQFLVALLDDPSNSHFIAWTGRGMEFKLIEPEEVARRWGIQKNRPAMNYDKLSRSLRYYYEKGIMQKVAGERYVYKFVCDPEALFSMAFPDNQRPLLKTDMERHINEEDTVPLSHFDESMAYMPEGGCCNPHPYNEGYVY
The target in another assay is T6, ERF (Homo sapiens, UniProt P50548 1-548).
T6 sequence: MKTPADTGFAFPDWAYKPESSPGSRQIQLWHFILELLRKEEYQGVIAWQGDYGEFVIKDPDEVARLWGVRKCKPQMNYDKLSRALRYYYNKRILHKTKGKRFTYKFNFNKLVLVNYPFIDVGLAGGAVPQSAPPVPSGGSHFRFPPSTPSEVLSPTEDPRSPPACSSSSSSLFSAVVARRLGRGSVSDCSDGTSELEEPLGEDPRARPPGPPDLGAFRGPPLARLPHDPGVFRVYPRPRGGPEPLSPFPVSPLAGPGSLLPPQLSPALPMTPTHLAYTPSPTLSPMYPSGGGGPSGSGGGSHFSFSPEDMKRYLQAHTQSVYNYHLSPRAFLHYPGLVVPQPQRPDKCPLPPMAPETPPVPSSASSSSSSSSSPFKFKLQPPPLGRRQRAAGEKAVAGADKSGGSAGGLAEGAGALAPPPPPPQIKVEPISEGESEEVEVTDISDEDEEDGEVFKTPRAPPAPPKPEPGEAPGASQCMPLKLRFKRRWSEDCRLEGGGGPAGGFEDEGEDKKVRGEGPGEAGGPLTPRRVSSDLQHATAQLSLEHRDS
The following applies: protein: recombinant; tags: N-terminal GST; dsDNA, one strand shown. The method, boiled down:
as §1

A further assay has as its target T7, ETV3L (Homo sapiens, UniProt Q6ZN32 1-361).
T7 sequence: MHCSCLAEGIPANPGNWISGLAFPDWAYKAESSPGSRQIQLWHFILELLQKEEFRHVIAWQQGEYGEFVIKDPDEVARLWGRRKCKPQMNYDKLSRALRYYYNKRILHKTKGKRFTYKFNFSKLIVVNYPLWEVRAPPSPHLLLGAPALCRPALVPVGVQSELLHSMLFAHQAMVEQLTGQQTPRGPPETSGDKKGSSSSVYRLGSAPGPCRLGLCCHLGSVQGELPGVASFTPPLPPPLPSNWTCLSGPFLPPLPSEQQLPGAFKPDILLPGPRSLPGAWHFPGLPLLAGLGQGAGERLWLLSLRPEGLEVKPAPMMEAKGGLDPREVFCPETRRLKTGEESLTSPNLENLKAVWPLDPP
To be noted: protein: recombinant; tags: N-terminal GST; dsDNA, one strand shown. The essentials:
as §1

The next assay concerns the target T8, ETS2 (Homo sapiens, UniProt P15036 1-469).
T8 sequence: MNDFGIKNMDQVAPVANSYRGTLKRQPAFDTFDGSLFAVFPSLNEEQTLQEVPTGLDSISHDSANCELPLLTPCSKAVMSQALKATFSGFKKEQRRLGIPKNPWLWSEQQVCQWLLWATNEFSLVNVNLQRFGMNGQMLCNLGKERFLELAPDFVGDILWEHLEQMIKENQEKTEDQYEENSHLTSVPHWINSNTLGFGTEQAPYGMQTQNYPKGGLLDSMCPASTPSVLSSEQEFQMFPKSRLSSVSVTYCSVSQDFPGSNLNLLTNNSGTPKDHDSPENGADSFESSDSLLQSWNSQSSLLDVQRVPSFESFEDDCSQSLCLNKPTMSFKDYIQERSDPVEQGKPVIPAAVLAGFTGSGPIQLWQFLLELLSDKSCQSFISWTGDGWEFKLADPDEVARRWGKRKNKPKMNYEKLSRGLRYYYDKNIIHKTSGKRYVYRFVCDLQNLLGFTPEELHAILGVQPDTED
To be noted: protein: recombinant; tags: N-terminal GST; dsDNA, one strand shown. The essentials: as §1

The next assay has as its target T9, SPDEF (Homo sapiens, UniProt O95238 1-335).
T9 sequence: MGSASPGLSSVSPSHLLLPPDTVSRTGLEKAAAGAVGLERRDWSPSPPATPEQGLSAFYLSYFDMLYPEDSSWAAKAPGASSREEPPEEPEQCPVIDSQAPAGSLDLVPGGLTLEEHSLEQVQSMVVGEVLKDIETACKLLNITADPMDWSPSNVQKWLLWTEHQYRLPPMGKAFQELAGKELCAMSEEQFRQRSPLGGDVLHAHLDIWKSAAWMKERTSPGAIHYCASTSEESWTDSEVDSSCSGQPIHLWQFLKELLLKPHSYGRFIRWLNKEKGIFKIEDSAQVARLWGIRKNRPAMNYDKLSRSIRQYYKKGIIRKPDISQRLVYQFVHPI
To be noted: protein: recombinant; tags: N-terminal GST; dsDNA, one strand shown. The method, boiled down:
as §1

The next assay concerns the target T10, ETV7 (Homo sapiens, UniProt Q9Y603 1-341).
T10 sequence: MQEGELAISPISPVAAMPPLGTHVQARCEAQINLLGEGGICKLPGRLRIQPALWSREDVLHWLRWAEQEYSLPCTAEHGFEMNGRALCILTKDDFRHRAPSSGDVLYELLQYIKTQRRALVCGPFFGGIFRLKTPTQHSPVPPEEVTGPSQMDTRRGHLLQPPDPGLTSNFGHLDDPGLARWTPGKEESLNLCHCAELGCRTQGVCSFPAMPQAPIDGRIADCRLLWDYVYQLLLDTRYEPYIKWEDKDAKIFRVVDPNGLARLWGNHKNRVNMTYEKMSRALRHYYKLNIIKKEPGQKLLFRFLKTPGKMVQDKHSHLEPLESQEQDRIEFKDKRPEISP
To be noted: protein: recombinant; tags: N-terminal GST; dsDNA, one strand shown. The essentials:
as §1

The target in a further assay is T11, ELF5 (Homo sapiens, UniProt Q9UKW6-2 1-255).
T11 sequence: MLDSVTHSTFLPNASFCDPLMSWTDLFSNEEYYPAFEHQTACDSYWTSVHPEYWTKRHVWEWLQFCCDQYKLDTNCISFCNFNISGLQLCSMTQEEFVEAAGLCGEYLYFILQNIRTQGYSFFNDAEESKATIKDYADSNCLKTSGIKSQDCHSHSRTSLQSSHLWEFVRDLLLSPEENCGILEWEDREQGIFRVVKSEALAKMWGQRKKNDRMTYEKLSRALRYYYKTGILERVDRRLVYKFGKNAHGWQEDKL
The following applies: protein: recombinant; tags: N-terminal GST; dsDNA, one strand shown. The essentials:
as §1

The target in another assay is T12, ETV3 (Homo sapiens, UniProt P41162-2 1-143).
T12 sequence: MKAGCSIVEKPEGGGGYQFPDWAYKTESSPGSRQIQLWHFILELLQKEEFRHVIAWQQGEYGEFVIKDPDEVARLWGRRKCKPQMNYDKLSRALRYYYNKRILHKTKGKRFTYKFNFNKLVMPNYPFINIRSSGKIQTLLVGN
To be noted: protein: recombinant; tags: N-terminal GST; dsDNA, one strand shown. The essentials:
as §1

A further assay deals with ETV6 (Homo sapiens, UniProt P41212 1-452). To be noted: protein: recombinant; tags: N-terminal GST; dsDNA, one strand shown. The essentials: as §1
Chain of ETV6 (P41212 whole entry): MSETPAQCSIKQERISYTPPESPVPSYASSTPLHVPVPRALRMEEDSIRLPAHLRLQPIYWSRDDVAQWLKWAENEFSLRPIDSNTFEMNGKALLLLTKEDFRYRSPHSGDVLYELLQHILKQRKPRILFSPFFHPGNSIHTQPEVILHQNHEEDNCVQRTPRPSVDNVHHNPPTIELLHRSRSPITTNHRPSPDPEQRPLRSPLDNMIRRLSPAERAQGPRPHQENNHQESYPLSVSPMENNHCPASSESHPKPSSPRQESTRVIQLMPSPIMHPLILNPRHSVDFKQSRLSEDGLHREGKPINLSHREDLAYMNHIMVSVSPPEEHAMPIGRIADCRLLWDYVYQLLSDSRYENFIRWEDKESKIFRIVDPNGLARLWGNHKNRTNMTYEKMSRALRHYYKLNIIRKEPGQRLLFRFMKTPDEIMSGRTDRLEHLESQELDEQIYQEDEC

Chain of ELF4 (Q99607 whole entry): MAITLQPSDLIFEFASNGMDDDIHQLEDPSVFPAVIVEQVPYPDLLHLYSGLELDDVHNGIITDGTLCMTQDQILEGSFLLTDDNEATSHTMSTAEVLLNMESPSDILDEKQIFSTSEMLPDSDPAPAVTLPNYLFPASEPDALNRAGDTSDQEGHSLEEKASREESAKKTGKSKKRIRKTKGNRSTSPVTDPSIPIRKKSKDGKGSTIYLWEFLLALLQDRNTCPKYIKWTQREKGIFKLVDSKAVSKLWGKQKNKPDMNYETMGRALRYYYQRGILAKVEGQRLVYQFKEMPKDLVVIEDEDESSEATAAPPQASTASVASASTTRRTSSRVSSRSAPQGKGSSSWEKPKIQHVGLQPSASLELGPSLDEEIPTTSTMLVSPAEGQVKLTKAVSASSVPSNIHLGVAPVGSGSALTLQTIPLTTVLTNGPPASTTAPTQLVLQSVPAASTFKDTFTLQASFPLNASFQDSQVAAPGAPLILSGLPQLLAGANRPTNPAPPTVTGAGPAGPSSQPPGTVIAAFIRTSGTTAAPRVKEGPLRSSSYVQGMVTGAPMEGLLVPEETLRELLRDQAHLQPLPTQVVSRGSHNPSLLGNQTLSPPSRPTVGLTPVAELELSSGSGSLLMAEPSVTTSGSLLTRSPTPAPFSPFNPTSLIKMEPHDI
Chain of CRX (O43186 whole entry): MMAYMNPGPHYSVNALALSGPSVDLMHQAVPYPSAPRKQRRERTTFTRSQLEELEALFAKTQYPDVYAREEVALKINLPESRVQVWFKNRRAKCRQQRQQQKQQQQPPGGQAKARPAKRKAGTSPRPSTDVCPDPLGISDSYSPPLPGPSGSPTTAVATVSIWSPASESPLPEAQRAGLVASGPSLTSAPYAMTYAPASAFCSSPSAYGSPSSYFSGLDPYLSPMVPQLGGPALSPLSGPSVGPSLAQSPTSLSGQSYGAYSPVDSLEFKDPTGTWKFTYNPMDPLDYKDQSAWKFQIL

In the case of AGCCTT, the binding signal with FEV is 1.15 fold enrichment (6-mer frequency, TF over GST control); in the assay with ETV5, 1.13 fold enrichment (6-mer frequency, TF over GST control); in the assay with HSF1 it was 1.26 fold enrichment (6-mer frequency, TF over GST control); with SPIC, 1.17 fold enrichment (6-mer frequency, TF over GST control); in the assay with ELF4, 1.18 fold enrichment (6-mer frequency, TF over GST control); in the assay with ELK4 it was 1.03 fold enrichment (6-mer frequency, TF over GST control). Moreover, the binding signal with ETV2 was 1.2 fold enrichment (6-mer frequency, TF over GST control); with ELF3, 1.23 fold enrichment (6-mer frequency, TF over GST control); with CRX, 1.42 fold enrichment (6-mer frequency, TF over GST control); in the assay with ETV1, 1.17 fold enrichment (6-mer frequency, TF over GST control); with ERF it was 1.21 fold enrichment (6-mer frequency, TF over GST control); with ETV3L, 1.11 fold enrichment (6-mer frequency, TF over GST control). Moreover, the binding signal is 1.07 fold enrichment (6-mer frequency, TF over GST control) in the assay with ETS2; 1.02 fold enrichment (6-mer frequency, TF over GST control) with SPDEF; 1.1 fold enrichment (6-mer frequency, TF over GST control) with ETV7; 1.1 fold enrichment (6-mer frequency, TF over GST control) with ELF5; 1.18 fold enrichment (6-mer frequency, TF over GST control) with ETV3; 1.08 fold enrichment (6-mer frequency, TF over GST control) with ETV6.

For the origin of these results see paper PMC7862700, “An all-to-all approach to the identification of sequence-specific readers for epigenetic DNA modifications on cytosine”.
